Test results taken from the supplement of paper PMC11732987, “Enantioselective OTUD7B fragment discovery through chemoproteomics screening and high-throughput optimisation” (Communications Chemistry, 2025).

Columns and labels:
Assay in all cases: log2 ratio of Biotin-Ahx-Ub-VS probe labelling (fragment/DMSO); higher = less target engagement (more negative = stronger competition), active = hit call of the paper (q ≤ 0.05, log2 ratio ≤ -1)
Conditions in all cases: compound concentration: 200 uM; treatment time: 3 h
USP42 = biological target: T1, USP42 (UniProt Q9H9J4)
T1 sequence (whole entry): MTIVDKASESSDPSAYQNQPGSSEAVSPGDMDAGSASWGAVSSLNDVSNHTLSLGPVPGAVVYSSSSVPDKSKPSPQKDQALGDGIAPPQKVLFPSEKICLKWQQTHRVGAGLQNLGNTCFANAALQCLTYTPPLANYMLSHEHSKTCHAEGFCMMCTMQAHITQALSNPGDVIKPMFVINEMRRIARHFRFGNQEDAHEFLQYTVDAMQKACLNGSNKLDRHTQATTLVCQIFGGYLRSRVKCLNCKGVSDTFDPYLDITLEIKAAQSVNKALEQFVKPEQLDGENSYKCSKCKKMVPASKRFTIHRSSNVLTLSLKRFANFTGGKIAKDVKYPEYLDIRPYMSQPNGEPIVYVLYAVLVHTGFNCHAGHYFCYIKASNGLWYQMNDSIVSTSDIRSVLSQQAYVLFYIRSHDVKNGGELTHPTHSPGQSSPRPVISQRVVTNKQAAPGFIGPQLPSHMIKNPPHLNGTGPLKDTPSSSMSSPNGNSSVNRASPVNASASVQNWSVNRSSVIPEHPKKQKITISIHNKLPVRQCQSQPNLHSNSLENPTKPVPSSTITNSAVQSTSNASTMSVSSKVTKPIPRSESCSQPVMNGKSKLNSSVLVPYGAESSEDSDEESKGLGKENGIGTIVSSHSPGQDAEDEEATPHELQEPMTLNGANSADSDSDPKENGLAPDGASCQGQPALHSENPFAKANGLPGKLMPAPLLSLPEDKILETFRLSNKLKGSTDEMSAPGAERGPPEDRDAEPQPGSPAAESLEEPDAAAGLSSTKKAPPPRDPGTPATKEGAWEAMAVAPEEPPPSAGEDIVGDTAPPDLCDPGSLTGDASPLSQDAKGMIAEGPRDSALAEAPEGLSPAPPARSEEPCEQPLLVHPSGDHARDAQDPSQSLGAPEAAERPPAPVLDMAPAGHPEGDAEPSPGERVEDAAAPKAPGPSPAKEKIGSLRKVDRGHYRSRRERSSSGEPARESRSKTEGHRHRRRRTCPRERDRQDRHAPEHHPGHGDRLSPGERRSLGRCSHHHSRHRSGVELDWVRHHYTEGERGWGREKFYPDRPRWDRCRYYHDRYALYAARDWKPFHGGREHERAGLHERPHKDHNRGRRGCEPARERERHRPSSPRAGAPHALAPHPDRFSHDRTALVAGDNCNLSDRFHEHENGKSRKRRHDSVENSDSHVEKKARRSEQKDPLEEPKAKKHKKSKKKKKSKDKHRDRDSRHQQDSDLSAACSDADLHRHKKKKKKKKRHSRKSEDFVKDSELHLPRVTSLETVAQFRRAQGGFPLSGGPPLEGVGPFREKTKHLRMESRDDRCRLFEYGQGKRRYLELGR
Procedure, shortened: (§1)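 Global-median-normalised Spectronaut label-free quantities were compared by unpaired t-test, and values are average log2 ratios of fragment over vehicle. Only proteins with ≥2 unique peptides were used. HEK293T lysate (495 µg per sample) was treated in triplicate with fragment at 200 µM or vehicle for 3 h and then with Biotin-Ahx-Ub-VS at 0.5 µM final for 1 h. Labelled DUBs were then NeutrAvidin-enriched, digested with LysC and trypsin, and run by diaPASEF LC-MS/MS.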

USP46 = USP46 (UniProt P62068)
Procedure, shortened: as §1

USP47 = biological target: T2, USP47 (UniProt Q96K76)
T2 sequence (whole entry): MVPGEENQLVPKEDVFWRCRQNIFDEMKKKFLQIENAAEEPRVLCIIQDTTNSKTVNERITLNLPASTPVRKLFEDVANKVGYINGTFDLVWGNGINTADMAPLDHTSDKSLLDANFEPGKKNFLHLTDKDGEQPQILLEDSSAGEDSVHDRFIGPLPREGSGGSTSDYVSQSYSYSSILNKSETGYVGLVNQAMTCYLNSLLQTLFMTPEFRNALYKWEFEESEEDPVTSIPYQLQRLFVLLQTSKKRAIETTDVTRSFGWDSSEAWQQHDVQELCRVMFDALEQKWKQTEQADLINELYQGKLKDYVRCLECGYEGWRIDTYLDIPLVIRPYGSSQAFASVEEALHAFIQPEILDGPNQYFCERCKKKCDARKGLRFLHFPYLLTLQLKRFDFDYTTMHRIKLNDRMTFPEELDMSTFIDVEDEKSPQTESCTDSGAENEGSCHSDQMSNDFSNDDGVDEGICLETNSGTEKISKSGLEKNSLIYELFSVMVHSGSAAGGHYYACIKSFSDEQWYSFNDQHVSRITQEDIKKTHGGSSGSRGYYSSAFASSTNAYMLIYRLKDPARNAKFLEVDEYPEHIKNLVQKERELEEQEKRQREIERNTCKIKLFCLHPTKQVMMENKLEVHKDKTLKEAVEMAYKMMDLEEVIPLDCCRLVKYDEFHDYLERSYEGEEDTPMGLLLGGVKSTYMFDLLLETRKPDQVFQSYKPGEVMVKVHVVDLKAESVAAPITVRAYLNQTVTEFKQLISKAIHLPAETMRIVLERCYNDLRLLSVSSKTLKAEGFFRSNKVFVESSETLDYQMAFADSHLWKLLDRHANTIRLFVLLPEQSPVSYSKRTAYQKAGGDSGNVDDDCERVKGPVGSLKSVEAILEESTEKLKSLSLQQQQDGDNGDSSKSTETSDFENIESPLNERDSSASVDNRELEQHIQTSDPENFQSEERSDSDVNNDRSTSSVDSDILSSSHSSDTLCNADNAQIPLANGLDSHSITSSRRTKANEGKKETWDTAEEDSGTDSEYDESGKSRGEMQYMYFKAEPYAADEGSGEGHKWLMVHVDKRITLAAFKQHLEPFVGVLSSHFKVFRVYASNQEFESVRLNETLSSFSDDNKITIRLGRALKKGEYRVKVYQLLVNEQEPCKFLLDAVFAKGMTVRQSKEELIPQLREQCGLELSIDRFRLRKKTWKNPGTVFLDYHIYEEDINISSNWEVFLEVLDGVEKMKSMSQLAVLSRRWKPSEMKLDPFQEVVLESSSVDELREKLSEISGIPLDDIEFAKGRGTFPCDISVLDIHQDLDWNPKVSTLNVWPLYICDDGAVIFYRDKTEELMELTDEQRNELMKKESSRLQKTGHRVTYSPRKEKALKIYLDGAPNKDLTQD
Procedure, shortened: as §1

USP48 = biological target: T3, USP48 (UniProt Q86UV5)
T3 sequence (whole entry): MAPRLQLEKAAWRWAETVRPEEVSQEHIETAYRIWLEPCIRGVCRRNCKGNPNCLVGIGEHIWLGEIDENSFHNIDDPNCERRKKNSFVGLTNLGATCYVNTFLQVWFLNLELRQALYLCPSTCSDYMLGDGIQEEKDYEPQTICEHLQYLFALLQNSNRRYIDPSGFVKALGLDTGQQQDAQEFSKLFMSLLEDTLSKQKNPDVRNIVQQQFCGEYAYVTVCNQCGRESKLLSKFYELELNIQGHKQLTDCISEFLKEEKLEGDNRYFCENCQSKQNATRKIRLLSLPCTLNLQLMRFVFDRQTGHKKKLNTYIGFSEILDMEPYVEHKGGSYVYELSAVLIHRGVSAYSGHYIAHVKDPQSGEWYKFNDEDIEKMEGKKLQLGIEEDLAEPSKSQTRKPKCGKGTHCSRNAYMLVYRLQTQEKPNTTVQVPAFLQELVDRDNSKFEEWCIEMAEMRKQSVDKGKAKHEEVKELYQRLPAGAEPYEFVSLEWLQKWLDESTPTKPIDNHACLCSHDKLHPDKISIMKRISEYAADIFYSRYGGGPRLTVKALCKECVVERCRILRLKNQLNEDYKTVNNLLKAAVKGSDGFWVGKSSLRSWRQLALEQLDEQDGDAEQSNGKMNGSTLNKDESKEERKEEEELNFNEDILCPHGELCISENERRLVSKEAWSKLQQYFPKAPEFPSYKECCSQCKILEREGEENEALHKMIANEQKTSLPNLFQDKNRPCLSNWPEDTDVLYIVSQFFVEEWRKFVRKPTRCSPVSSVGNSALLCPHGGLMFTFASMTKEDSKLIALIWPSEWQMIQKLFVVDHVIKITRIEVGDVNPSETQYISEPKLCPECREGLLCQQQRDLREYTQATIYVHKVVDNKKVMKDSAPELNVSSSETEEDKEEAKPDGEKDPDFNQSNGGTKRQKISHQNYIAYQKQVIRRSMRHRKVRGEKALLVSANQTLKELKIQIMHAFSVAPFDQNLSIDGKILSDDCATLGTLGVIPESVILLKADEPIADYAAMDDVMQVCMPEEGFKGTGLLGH
Procedure, shortened: as §1

USP5 = biological target: T4, USP5 (UniProt P45974)
T4 sequence (whole entry): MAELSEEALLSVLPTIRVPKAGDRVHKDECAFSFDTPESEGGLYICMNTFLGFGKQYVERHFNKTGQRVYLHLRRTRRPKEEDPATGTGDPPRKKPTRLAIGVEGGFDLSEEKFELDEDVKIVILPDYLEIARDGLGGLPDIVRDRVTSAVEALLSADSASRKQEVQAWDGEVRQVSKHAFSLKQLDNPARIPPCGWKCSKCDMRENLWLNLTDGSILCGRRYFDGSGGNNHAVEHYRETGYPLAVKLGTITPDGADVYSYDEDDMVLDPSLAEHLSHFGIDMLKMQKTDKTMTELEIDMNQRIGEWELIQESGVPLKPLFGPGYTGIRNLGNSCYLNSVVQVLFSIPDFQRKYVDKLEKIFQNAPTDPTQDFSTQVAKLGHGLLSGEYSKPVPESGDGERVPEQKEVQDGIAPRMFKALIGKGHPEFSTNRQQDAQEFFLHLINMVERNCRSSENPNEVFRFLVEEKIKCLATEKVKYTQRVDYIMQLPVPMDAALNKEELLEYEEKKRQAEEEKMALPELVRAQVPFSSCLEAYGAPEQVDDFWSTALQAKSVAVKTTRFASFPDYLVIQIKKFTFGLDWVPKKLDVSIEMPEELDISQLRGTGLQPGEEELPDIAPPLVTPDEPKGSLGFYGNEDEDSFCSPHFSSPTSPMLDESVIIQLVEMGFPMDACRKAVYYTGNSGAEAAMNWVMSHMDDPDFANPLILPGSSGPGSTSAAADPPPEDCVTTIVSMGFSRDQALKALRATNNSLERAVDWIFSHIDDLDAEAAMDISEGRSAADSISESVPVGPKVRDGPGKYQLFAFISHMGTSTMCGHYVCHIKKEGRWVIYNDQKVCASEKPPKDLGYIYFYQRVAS
Procedure, shortened: as §1

USP54 = USP54 (UniProt Q70EL1)
Procedure, shortened: as §1

USP7 = USP7 (UniProt Q93009)
Procedure, shortened: as §1

USP8 = biological target: T5, USP8 (UniProt P40818)
T5 sequence (whole entry): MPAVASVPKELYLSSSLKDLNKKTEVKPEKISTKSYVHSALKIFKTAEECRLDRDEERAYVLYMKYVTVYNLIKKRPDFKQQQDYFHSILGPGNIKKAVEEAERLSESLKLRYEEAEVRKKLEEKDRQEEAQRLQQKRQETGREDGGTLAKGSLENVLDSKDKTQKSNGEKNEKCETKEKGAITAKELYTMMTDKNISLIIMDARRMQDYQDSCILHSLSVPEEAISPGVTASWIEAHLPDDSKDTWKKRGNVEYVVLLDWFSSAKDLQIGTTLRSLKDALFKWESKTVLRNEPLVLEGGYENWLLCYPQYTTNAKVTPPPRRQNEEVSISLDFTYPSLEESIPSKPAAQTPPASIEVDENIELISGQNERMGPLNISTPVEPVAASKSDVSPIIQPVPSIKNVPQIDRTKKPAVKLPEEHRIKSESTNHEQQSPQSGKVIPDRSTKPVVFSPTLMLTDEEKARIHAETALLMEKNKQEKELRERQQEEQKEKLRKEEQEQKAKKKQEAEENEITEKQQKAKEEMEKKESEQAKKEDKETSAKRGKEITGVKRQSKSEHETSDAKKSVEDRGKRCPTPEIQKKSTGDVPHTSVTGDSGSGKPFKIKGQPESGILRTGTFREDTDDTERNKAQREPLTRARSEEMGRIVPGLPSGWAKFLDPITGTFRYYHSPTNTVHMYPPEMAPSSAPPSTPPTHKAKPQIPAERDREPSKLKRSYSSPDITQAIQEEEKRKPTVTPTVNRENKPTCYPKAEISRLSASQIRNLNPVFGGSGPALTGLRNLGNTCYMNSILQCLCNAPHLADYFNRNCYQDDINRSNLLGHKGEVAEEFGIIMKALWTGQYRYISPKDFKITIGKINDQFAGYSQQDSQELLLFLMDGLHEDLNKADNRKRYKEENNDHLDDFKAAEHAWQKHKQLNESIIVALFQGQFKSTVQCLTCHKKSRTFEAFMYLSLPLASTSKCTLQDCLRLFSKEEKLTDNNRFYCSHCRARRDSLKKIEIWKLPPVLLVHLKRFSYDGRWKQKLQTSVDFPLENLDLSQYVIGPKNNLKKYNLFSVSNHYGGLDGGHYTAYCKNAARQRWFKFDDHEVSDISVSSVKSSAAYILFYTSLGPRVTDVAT
Procedure, shortened: as §1

USP9X = USP9X (UniProt Q93008)
Procedure, shortened: as §1

UniProt O00487 = biological target: UniProt O00487
Procedure, shortened: as §1

Measured: log2 ratio of Biotin-Ahx-Ub-VS probe labelling

UniProt O00487, sequence (O00487 whole entry): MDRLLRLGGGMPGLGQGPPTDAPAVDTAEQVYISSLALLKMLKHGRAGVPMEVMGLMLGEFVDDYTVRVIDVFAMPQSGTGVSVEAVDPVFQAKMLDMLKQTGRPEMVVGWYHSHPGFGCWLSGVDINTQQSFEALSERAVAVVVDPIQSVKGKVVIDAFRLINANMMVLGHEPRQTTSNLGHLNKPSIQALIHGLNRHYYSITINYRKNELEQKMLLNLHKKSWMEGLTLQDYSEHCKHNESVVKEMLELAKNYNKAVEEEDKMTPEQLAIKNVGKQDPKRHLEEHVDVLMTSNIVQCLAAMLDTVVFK
USP7, sequence (Q93009 whole entry, looked up): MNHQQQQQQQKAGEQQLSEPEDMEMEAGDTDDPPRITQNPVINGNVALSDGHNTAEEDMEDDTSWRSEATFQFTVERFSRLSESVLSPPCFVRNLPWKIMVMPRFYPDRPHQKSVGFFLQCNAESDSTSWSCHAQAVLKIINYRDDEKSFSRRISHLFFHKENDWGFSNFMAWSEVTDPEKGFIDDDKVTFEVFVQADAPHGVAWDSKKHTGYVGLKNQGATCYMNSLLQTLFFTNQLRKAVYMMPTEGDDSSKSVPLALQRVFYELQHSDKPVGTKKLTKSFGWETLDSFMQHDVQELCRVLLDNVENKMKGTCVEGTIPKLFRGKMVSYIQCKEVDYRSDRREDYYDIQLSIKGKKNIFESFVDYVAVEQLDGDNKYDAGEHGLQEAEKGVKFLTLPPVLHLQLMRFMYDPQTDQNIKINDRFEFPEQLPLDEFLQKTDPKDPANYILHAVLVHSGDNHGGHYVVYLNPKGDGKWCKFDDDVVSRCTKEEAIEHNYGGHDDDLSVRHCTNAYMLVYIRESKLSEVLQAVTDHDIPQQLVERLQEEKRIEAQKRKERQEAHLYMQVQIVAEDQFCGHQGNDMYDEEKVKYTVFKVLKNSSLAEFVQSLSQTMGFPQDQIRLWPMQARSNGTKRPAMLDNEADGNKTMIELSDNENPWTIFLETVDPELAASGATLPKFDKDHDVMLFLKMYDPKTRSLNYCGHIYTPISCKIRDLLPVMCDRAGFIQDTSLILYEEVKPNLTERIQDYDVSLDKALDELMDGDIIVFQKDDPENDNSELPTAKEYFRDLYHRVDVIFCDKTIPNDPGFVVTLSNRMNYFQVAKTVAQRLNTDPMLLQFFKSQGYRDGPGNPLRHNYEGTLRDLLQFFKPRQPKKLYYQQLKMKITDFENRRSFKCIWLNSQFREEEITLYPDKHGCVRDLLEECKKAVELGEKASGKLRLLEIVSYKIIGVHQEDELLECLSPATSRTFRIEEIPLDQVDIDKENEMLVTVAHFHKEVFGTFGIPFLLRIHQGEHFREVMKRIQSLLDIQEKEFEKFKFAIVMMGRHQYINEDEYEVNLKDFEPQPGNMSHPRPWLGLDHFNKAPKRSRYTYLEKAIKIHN
USP9X, sequence (Q93008 whole entry): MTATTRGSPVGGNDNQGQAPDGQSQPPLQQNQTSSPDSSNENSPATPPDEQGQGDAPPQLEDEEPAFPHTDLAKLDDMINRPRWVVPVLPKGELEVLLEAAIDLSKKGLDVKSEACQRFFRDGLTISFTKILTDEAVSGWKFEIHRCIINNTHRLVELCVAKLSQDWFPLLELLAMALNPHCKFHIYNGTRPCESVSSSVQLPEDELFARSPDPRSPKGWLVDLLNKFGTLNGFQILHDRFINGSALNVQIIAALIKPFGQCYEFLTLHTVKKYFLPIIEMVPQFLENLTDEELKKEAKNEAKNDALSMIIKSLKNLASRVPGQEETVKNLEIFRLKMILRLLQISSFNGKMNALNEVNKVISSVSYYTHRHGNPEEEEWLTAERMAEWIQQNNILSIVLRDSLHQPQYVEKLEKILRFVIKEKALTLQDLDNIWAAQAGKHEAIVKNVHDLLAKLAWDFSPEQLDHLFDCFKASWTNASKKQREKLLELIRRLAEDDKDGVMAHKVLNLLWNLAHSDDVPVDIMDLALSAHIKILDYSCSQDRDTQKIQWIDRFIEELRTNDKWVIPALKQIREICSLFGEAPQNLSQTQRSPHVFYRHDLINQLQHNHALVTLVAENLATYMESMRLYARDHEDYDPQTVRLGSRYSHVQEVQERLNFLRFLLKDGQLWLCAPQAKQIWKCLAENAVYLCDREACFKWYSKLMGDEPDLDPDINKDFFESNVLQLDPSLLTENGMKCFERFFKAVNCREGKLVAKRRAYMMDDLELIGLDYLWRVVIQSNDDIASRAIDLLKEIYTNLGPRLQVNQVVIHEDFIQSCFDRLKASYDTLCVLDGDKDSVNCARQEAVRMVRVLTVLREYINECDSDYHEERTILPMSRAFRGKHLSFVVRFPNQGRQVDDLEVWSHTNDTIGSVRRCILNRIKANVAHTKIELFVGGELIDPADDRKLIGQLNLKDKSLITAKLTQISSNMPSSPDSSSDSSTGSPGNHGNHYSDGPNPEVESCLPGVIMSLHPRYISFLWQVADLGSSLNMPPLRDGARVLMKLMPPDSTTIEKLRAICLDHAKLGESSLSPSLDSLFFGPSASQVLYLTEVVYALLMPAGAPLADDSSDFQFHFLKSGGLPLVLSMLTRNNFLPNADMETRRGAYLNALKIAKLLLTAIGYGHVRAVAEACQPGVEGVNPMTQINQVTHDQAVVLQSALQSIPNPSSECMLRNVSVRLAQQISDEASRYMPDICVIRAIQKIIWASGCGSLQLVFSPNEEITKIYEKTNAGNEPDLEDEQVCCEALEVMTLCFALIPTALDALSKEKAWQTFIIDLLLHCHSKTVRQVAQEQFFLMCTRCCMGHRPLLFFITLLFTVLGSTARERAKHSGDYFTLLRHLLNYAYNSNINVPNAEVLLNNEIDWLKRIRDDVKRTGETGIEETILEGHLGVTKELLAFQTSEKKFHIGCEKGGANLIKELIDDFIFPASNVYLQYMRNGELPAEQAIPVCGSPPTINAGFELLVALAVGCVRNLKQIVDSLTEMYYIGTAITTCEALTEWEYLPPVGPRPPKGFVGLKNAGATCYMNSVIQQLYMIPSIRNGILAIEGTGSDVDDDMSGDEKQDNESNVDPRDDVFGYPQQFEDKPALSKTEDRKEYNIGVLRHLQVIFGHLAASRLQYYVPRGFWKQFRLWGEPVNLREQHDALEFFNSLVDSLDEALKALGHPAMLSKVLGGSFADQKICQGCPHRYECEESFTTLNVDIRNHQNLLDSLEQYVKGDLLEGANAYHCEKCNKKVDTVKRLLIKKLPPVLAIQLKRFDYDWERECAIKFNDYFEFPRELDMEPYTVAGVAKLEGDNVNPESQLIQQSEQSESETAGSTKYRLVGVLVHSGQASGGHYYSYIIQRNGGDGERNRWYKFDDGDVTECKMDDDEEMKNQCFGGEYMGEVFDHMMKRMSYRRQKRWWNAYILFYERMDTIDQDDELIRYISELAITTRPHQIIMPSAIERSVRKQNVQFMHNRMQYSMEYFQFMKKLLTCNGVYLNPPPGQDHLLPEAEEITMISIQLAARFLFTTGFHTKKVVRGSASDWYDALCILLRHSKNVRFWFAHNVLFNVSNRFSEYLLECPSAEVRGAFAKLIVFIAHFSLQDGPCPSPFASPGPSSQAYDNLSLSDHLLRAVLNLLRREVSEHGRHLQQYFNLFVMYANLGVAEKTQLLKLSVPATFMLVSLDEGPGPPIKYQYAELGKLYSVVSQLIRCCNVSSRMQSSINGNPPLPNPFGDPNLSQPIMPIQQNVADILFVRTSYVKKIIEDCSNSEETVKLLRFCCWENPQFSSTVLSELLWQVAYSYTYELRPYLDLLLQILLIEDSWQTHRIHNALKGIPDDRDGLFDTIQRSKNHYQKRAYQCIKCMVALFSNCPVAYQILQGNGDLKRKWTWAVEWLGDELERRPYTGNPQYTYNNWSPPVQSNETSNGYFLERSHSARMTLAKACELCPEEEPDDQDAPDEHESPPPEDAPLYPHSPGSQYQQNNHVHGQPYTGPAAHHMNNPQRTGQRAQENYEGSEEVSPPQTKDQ
USP46, sequence (P62068 whole entry): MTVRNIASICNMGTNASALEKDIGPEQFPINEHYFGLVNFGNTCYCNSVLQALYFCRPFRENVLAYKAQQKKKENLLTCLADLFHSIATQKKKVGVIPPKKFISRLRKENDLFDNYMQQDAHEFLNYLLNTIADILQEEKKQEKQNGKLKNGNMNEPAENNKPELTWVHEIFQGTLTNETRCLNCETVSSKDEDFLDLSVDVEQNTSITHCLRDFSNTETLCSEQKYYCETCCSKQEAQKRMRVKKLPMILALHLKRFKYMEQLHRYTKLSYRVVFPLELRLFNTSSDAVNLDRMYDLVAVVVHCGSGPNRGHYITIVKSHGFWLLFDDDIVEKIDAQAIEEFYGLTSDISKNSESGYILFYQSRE

COCC1C=CCCN1C(=O)CCl (stereo not given)
inactive: USP42 -0.485 | USP46 0.0708 | USP47 -0.789 | USP48 -0.152 | USP5 0.0548 | USP54 0.237 | USP7 -0.21 | USP8 -0.0182 | USP9X -0.16 | UniProt O00487 -0.0987

CC(NC(=O)CCl)c1cccc(Cl)c1 (stereo not given)
inactive: USP42 -0.459 | USP46 -0.115 | USP47 -0.252 | USP48 -0.283 | USP5 0.0893 | USP54 0.882 | USP7 -0.385 | USP8 -0.413 | USP9X -0.388 | UniProt O00487 -0.18

Cc1ccc(-c2nnc(C)[nH]2)c(NC(=O)CCl)c1
inactive: USP42 0.00752 | USP46 0.277 | USP47 -0.177 | USP48 -0.239 | USP5 0.0867 | USP54 -0.227 | USP7 -0.138 | USP8 0.112 | USP9X -0.0335 | UniProt O00487 -0.138
